Inhibition data for 94 molecules are collected here from PubChem BioAssay AID1850 (Southern Research Specialized Biocontainment Screening …, 2009).

Each structure is given as a SMILES string. Where “and” joins values, the source holds several entries; their conditions need not be identical. Identical values can stand only once. Out of some 310,000 compounds screened, about 1,000 (0.32%) were called active. How the calls were made is not given here. The list is a sample of the results. Measured potencies and affinities stand elsewhere.

The assay in a line: PhoP regulon inhibitors, Salmonella typhi PhoP promoter GFP reporter, confirmatory (AID 1850).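 Further: 0% = induced wells with vehicle and 100% = uninduced wells.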 To be noted: fluorescence, 4 h, at 50 µM, stronger effect = higher value.
Regarding `CCOc1cc(C(=O)Nc2ccccc2N2CCOCC2)ccc1OCC(=O)N1CCCCC1`, the inhibition is -2.04% (inactive). On to `CC1Oc2cc3c(-c4c(O)cc(O)c5c(O)c6c(cc45)OC(C)C(C)C6=O)c(O)cc(O)c3c(O)c2C(=O)C1C` (centres undefined), for which the inhibition is 15.3% (inactive). On to `C[C@@H]1Cc2c(O)c(O)cc(O)c2C(=O)O1`, for which the inhibition was 6.45% (inactive).

Take `Cc1cnc(C(=O)NC2CC(C)(C)Cc3c2cnn3-c2cccc(F)c2)cn1` (centres undefined): the inhibition was -5.99% (inactive). As to `NC(=O)c1ccc(SCC(=O)OCC(=O)NCc2ccco2)c([N+](=O)[O-])c1`, the inhibition is -1.63% (inactive).

Regarding `Nc1nc(N)nc(-c2cccc(Cl)c2Cl)n1`, the inhibition was -6.05% (inactive).

Take `Nc1nnc(-c2ccccc2)c(-c2ccccc2)n1`: the inhibition was -9.89% (inactive).

Regarding `CC(=O)N1CCN(S(=O)(=O)c2cccc(C(=O)Nc3ccccc3N3CCCC3)c2)CC1`, the inhibition was -2.62% (inactive). The result for `O=C(O)[C@H](Cc1ccccc1)NC(=O)N1CCOCC1` reads -2.76% (inactive).

With `O=C(CCNC(=O)c1ccc(Br)cc1)NCc1cccnc1`, the inhibition was -2.13% (inactive). Turning to `COc1ccc2c(C(=O)CN3CCN(CCO)CC3)c[nH]c2c1`, the inhibition is -2.19% (inactive). Then `COc1ccc2[nH]cc(C(=O)CCl)c2c1`, with 30.9% (inactive). As for `CCc1nc(SCC#N)c(C#N)cc1C`, the inhibition is -1.52% (inactive). Then `CNC[C@@H](C)NC[C@@H](Cc1ccccc1)NCCc1ccccc1`, with 19.6% (inactive); and `CCC[C@H](CN[C@@H](CNC)[C@H](C)O)NCCc1ccc(OC)cc1`, with -14.6% (inactive).

For the molecule `CC(Cc1cccc(C(F)(F)F)c1)NCCOC(=O)c1ccccc1` (centres undefined), the inhibition is 12.2% (inactive) and -11.7% (inactive). Then `COc1ccccc1CCNCc1cccc(C(F)(F)F)c1`, with 2.37% (inactive); and `CCC[C@@H](CN[C@@H](CNC)[C@H](C)CC)NCC1CCC(C(C)(C)C)CC1` (some centres undefined), with 11.1% (inactive); and `CC(CCc1ccccc1)NCc1cccc2ccccc12` (centres undefined), with -6.36% (inactive). `Cc1cc(C)n2c(Nc3ccc4c(c3)OCCO4)c(-c3ccccc3)nc2n1`: the inhibition is -10.2% (inactive). As for `CCCCN1C(=O)C2NN=C(C(=O)OCC)C2C1=O` (centres undefined), the inhibition was 8.14% (inactive). Turning to `Cc1ccc(-n2nc3c(c2NC(=O)c2ccc4c(c2)OCO4)CS(=O)(=O)C3)cc1C`, the inhibition was -5.55% (inactive). Take `COc1ccccc1N1C(=O)c2ccccc2NC1c1cc(OC)c(OC)c(OC)c1` (centres undefined): the inhibition is 2.7% (inactive).

Take `CCc1ccccc1NC(=O)C1CCN(C(=O)c2ccc([N+](=O)[O-])cc2)CC1`: the inhibition was -0.4% (inactive).

As to `O=C(NCc1ccc(OC(F)(F)F)cc1)C1CC2Cn3c(nc4ccccc43)C2N1Cc1ccccc1` (centres undefined), the inhibition is 2.43% (inactive). The result for `N#Cc1c(-c2ccccc2)cc(-c2ccc(O)cc2)nc1N` reads -7.46% (inactive); that for `O=C(COC(=O)c1ccccc1[N+](=O)[O-])NC(=O)c1ccccc1`, -0.26% (inactive). Then `CCNC(=O)Cn1c(=O)c(=O)n(Cc2ccccc2)c2ccc(Cl)cc21`, with -13.1% (inactive); and `Cc1ccc(CC2CC(=O)N(c3ccc(C)cc3)C2=O)cc1` (centres undefined), with 7.02% (inactive); and `CCn1c2ccccc2c2cc(NC(=O)CSc3nnc(-c4ccccc4OC)n3N)ccc21`, with -0.4% (inactive).

Turning to `N=c1c2c(-c3ccccc3)c(-c3ccccc3)n(Cc3ccco3)c2ncn1CCCO`, the inhibition is 12.1% (inactive). The result for `N=c1c2c(-c3ccccc3)c(-c3ccccc3)n(Cc3ccccc3)c2ncn1CCCn1ccnc1` reads -3.96% (inactive). Then `CCOC(=O)C1=C(CS(=O)(=O)c2ccccc2)NC(=O)NC1c1ccc(OC)c(OC)c1` (centres undefined), with -2.15% (inactive); and `Cn1c2c(c(=O)n(C)c1=O)CN(Cc1ccc(F)cc1)CN2`, with 7.57% (inactive).

`Fc1ccc(-c2nc3ccccc3[nH]2)cc1`: the inhibition is -1.08% (inactive). Consider `c1ccc2[nH]c(-c3ccncc3)nc2c1`, for which the inhibition was 5.01% (inactive). Then `C[N+](C)(C)CCCCCC[N+](C)(C)C`, with -25.1% (inactive); and `C[N+](C)(C)CCCCCCCCCC[N+](C)(C)C`, with 8.92% (inactive). Then `CCCCCC[N+](C)(C)CCSSCC[N+](C)(C)CCCCCC`, with 5.58% (inactive). The result for `C#CC[N+](C)(C)CCCCCCCCCC` reads 2.68% (inactive); that for `CC1CC(=O)Nc2ccccc2N1C(=O)Nc1ccc(F)cc1` (centres undefined), -0.31% (inactive); that for `Cc1ccc(-c2ccc(C(=O)O)o2)cc1Cl`, 6.76% (inactive). In the case of `CCOC(=O)C(=CNc1cc(C)ccc1C)C(=O)OCC`, the inhibition was -9.72% (inactive).

For the molecule `CCOC(=O)Cc1csc(NC(=O)c2cnc3scc(C)n3c2=O)n1`, the inhibition is -13.9% (inactive). Take `CN1CCN(C(c2ccccc2)c2ccccc2)CC1`: the inhibition was -1.19% (inactive). Regarding `CN1CCN(C(c2ccccc2)c2ccc(Cl)cc2)CC1` (centres undefined), the inhibition is -4.81% (inactive). As to `CN1CCN(CCOc2cccc(Cl)c2)CC1`, the inhibition is 4.36% (inactive). Then `O=C(O)c1cc(S(=O)(=O)N2CCN(C(c3ccccc3)c3ccccc3)CC2)ccc1Cl`, with -2.19% (inactive); and `Cc1cc(C)cc(C(=O)NCC(=O)OC(C)C(=O)N(C)c2ccccc2)c1` (centres undefined), with -2.85% (inactive); and `Cc1nc2sc3c(c2c(=O)[nH]1)CCCCC3`, with -10.5% (inactive). Consider `Cc1ccccc1-n1ccnc1SCC(=O)NCc1ccco1`, for which the inhibition is 1.18% (inactive). Consider `O=C(c1ccc(Cl)c(NC2=NC3CS(=O)(=O)CC3S2)c1)N1CCN(c2ccccc2)CC1` (centres undefined), for which the inhibition is -0.27% (inactive).

As for `Cc1ccc(OCCn2cc(C#N)c3ccccc32)cc1`, the inhibition is -3.38% (inactive).

As for `COc1ccc(F)cc1S(=O)(=O)NC1CC(C)(C)NC(C)(C)C1`, the inhibition was -0.42% (inactive). `CCOc1cccc2sc(=NC(=O)CCS(=O)(=O)c3ccc(F)cc3)n(C)c12`: the inhibition was -5.1% (inactive). With `O=C(C1CCCN(S(=O)(=O)c2cccc3nonc23)C1)N1CCN(c2cccc(Cl)c2)CC1` (centres undefined), the inhibition was 2.17% (inactive). On to `CCCNC(=O)C1CC(=O)N(c2ccc(OCC)cc2)C1` (centres undefined), for which the inhibition is -4.98% (inactive).

With `Cc1ccccc1Nc1nc(NCc2ccco2)c2ccccc2n1`, the inhibition is -14.1% (inactive).

For `Oc1ccccc1Nc1nc(NCc2ccccc2)c2ccccc2n1`, the inhibition is 2.95% (inactive).

Consider `Cc1cccc(Nc2nc(N)c([N+](=O)[O-])c(NCc3ccco3)n2)c1`, for which the inhibition was -6.31% (inactive). Turning to `CSc1nc(NCc2ccco2)c2ccccc2n1`, the inhibition is 3.85% (inactive). The result for `COc1ccc(OC)c(Nc2nc(NCc3ccco3)c3ccccc3n2)c1` reads -4.32% (inactive); that for `Cc1cccc(Nc2nc(NCc3ccco3)nc(N)c2[N+](=O)[O-])c1`, -3.95% (inactive). On to `Fc1ccccc1-c1nc(NCc2ccco2)c2ccccc2n1`, for which the inhibition is -5.43% (inactive). Consider `COc1cccc(-c2nc(NCc3ccco3)c3ccccc3n2)c1O`, for which the inhibition was -5.74% (inactive). As to `COc1ccccc1-c1c(C)nn2c(N3CCC4(CC3)OCCO4)cc(C)nc12`, the inhibition was -2.41% (inactive).

Regarding `O=C(COC(=O)C1CC(=O)N(c2nc(-c3ccccc3)cs2)C1)c1ccccc1` (centres undefined), the inhibition was -9.24% (inactive). With `CC(=O)NC(Cc1ccc(N(CCCl)CCCl)cc1)C(=O)NCC(=O)NCC(=O)O` (centres undefined), the inhibition was 6.1% (inactive). Regarding `Cc1nn(CCCC(=O)NCCCN2CCN(C)CC2)c(=O)c2c1sc1ccccc12`, the inhibition is 11.5% (inactive). Then `Cc1ccc(S(=O)(=O)NCCC(=O)OCc2ccc([N+](=O)[O-])cc2)cc1C`, with -4.36% (inactive); and `COC(=O)c1cc2oc(C)cc2n1CC(=O)N1CCCc2ccccc21`, with -6.03% (inactive); and `O=C(Nc1ccn(Cc2c(F)c(F)c(F)c(F)c2F)n1)c1cccc(Cn2cc([N+](=O)[O-])cn2)c1`, with -7.4% (inactive). For `CCc1cccc(C)c1NC(=O)c1cccnc1`, the inhibition was -4.39% (inactive). The result for `O=C1C(Cl)=C(NCCN2CCCCC2)C(=O)c2ccccc21` reads -2.93% (inactive).

`Nc1nc(Nc2ccccc2)nc(NCc2ccco2)c1[N+](=O)[O-]`: the inhibition is 3.06% (inactive). Then `Cc1ccc(Nc2nc(NCc3ccco3)c3ccccc3n2)cc1`, with 5.88% (inactive); and `O=C(OCC(=O)N(Cc1ccccc1)Cc1ccccc1)c1ccccc1NCCO`, with -4.63% (inactive). As to `CSc1nc2c(c(=O)[nH]1)C(c1ccc(C(F)(F)F)cc1)CC(=O)N2` (centres undefined), the inhibition was 6.77% (inactive). The result for `CNc1oc(-c2cccs2)nc1S(=O)(=O)c1ccccc1` reads -10% (inactive). Turning to `COc1ccc(C(OCC(O)CN(C)C2CCCCC2)c2ccc(OC)cc2)cc1` (centres undefined), the inhibition was -25.4% (inactive). The result for `Cc1ccc(/C=N/NC(=O)C(O)c2ccccc2)o1` (centres undefined) reads 1.91% (inactive); that for `O=C(N/N=C/c1ccc(Br)s1)c1ccccc1[N+](=O)[O-]`, -8.63% (inactive).

Take `Cc1cc(C(=O)N/N=C/c2ccc([N+](=O)[O-])s2)c2ccccc2n1`: the inhibition is 4.3% (inactive). Turning to `O=C(N/N=C/c1ccc(-c2ccc([N+](=O)[O-])cc2)o1)C(O)c1ccccc1` (centres undefined), the inhibition was -3.63% (inactive).

`Cc1ccc(NC(C)C(=O)N/N=C/c2ccc([N+](=O)[O-])s2)cc1` (centres undefined): the inhibition is -1.13% (inactive). For the molecule `O=C(N/N=C/c1ccc([N+](=O)[O-])s1)c1ccccc1`, the inhibition was 6.9% (inactive). For `O=C(N/N=C/c1ccc([N+](=O)[O-])s1)c1cccc(Br)c1`, the inhibition was -0.18% (inactive). Then `O=C(N/N=C/c1ccc(Cl)s1)C(O)c1ccccc1` (centres undefined), with -6.88% (inactive); and `O=C(c1cc2ccccc2cc1O)N1CCN(c2ccc([N+](=O)[O-])cc2)CC1`, with 6.8% (inactive); and `O=C(NCCCSc1ccccc1)c1ccc(=O)[nH]c1`, with -9.17% (inactive). Then `C=CCc1cc(Cl)ccc1OCCN1CC(C)OC(C)C1` (centres undefined), with -16% (inactive); and `Cn1c(-c2cccc([N+](=O)[O-])c2)cnc1NCc1ccc(C#N)cc1`, with -3.32% (inactive); and `CC1(C)Cc2c(sc3c2c(N)nc(=S)n3Cc2ccccc2)CO1`, with -10.9% (inactive). Consider `O=C(NCCC1=CCCCC1)c1cc(S(=O)(=O)N2CCOCC2)ccc1Cl`, for which the inhibition was -3.59% (inactive).

The inhibition is the relative decrease from the control value, in per cent.
